Holding throughout (assay): Primary qHTS to identify gynecologic anti-cancer compounds using libraries of approved drugs and bioactive compounds (AID 1345084); also: nearly all actives have a fitted effect of over 55% in size
In one assay the test system is Es-2. Conditions: Gynecologic cancer cell panel viability, ATPlite luminescence, 48 h; series mostly up to 57.5 µM. In outline:
(§1)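 Five-concentration response, 48 h; readout is ATP-driven luciferase luminescence.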

The subject of the next assay is Hek293T. Conditions: Gynecologic cancer cell panel viability, ATPlite luminescence, 48 h, control line for the selectivity index; series mostly up to 57.5 µM. In short, it runs like this: as §1
A further assay has as its system JEG-3. To be noted: Gynecologic cancer cell panel viability, ATPlite luminescence, 48 h; series mostly up to 57.5 µM. In short, it runs like this: as §1
A further assay concerns HeLa. Conditions: Gynecologic cancer cell panel viability, ATPlite luminescence, 48 h; series mostly up to 57.5 µM. In outline:
as §1

This passage reports Potency and activity change, negative = cytotoxicity results from PubChem BioAssay (NCATS).

SMILES strings stand for the structures. Records with an inconclusive call do not appear. The source made the active and inactive calls. Calls follow the shape of the dose curve; as a rule, active = well fitted cell-killing curve with a large enough effect; inconclusive = small, poorly fitted or top-dose-only effect, or effect the other way; inactive = flat fitted curve, though single readings scatter.
% is scaled to controls: 0 for no effect and ±100 for the full control effect; potency is read from the fitted curve at half-maximal effect.

On to `CN(C)CCCn1cc(C2=C(c3c[nH]c4ccccc34)C(=O)NC2=O)c2ccccc21`, for which the Potency in the assay on Es-2 is 28.2 µM (active); with Hek293T it was 22.4 µM (active). In addition, the Potency result in the assay with JEG-3 was “inactive”. In the case of `O=C(Nc1cccc2cccnc12)c1ccc(N2C(=O)[C@@H]3C4C=CC(C4)[C@@H]3C2=O)cc1`, the Potency in the assay with JEG-3 is 31.6 µM (active). For the compound `CC1(C)CC[C@]23CO[C@@]4(CCC5[C@@]6(C)CC[C@H](O[C@@H]7OC[C@H](O[C@@H]8O[C@H](CO)[C@@H](O)[C@H](O)[C@H]8O[C@@H]8OC[C@@H](O)[C@H](O)[C@H]8O)[C@H](O)[C@H]7O[C@@H]7O[C@H](CO)[C@@H](O)[C@H](O)[C@H]7O)[C@@](C)(CO)C6CC[C@@]5(C)[C@]4(C)C[C@H]2O)[C@@H]3C1` (stereo partly drawn), in the assay on HeLa, the activity change, negative = cytotoxicity is -0.159% [at 11.6 µM] (inactive). Regarding `COc1ccc(C#Cc2ccc(C(=O)N3CCC[C@@H](O)C3)c(F)c2)cc1`, the Potency was 12.6 µM (active) in the assay with Es-2 and 14.1 µM (active) in the assay with Hek293T. In addition, the Potency result in the assay with JEG-3 is “inactive”. In the case of `O=C(Nc1cccc(C(F)(F)F)c1)Nc1ccc(Br)cc1-c1nn[nH]n1`, the Potency result with JEG-3 was “inactive”.

On to `N#CC(CCCN1CCC(O)(c2ccc(Cl)cc2)CC1)(c1ccccc1)c1ccccc1`, for which the Potency result in the assay on Hek293T and with JEG-3 was “inactive” throughout. With `C=CC(=O)N1CCC[C@@H](n2nc(-c3cccc(C(=O)Nc4ccc(C(C)C)c(C)c4)c3)c3c(N)ncnc32)C1`, the Potency result in the assay with Hek293T and with JEG-3 was “inactive” each time. `C=CC(=O)Nc1cccc(Nc2nc(Nc3ccc(OCCOC)cc3)ncc2F)c1`: the Potency in the assay with HeLa is 11.2 µM (active). Moreover, in the assay on JEG-3, the Potency entry was “inactive”. Turning to `C/C1=C\CCC2=CC(OC2=O)C(C)(C)/C=C/C1=O` (stereo not drawn), the Potency result in the assay on HeLa is “inactive”. With `CC(C)CC(=O)c1c(O)cc2c(c1O)C(CC(C)C)C1=C(O2)C(C)(C)C(=O)C(C)(C)C1=O` (stereo not drawn), the Potency entry in the assay with Es-2 and in the assay with JEG-3 was “inactive” in each case.
